Screens: PubChem, National Center for Advancing Translational Sciences (NCATS)
Rows were chosen to be rich in hits. Some 19% of all compounds tested hit in one or more screens of this group.
IL-1B inflam inh – qHTS for Inhibitors of Inflammasome Signaling: IL-1-beta AlphaLISA Primary Screen | THP-1 LPS/ATP IL-1B secretion, AlphaLISA, 16 h; stronger effect = lower value | activity change, % at 57.5 µM | 4.7% of 360,000 active; in the data active = activity change below about -50%; inconclusive = mostly about -30% to -49%; also: % is scaled to controls: 0 for no effect and ±100 for the full control effect
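THP-1 cells pretreated 1 hr with compounds (up to 57.5 uM final), then stimulated with LPS (250 ng/mL final) plus ATP (1.25 mM final); secreted IL-1B measured by AlphaLISA after 16 hr, decreased signal indicating inhibition.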
S-ASM inh – Inhibitors of Secretory Acid Sphingomyelinase (S-ASM): qHTS; Sphingomyelin phosphodiesterase (Homo sapiens), P17405; 0.006% of 340,000 active; placental ASM, HMU-PC fluorogenic substrate, 60 min; AID 504937, 2011; Potency, µM (top dose mostly 57.5 µM), inactives show top-dose activity change, negative = inhibition, actives largely listed as inhibitors; also: potency is read from the fitted curve at half-maximal effect
Target sequence (P17405 47-631 limits assumed): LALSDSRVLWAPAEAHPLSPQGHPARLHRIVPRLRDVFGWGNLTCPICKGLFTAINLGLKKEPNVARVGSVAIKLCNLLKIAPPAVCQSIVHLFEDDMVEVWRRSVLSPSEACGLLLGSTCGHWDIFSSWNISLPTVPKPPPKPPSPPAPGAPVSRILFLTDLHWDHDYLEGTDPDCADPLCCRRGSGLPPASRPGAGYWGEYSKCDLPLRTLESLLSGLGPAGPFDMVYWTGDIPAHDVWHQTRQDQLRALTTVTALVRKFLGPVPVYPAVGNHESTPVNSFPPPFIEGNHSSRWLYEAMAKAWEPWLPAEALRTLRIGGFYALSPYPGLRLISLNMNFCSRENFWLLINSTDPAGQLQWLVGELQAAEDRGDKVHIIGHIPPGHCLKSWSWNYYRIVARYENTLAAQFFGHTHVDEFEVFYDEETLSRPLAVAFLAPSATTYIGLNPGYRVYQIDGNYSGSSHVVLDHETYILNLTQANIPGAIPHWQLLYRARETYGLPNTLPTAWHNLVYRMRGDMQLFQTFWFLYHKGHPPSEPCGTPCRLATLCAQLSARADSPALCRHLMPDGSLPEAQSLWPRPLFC
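Human placenta-derived ASM enzyme was preincubated with compound for 10 minutes at room temperature, then given fluorogenic substrate HMU-PC0 (9 uM final) for 60 minutes at 37 °C; a pH 10 stop preceded fluorescence reading at Ex 386/Em 447 nm.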
TDP1 cell noCPT – qHTS for Inhibitors of human tyrosyl-DNA phosphodiesterase 1 (TDP1): qHTS in cells in absence of CPT. DT40 Tdp1-/- hTDP1 cells, no CPT, ATP luminescence, 48 h. Potency, µM (titrated, usually from 46.2 µM), for the others: at the highest dose activity change, negative = growth inhibition, usual class: inhibitors. 15% of 420,000 active. AID 686978, 2013; also: potency is read from the fitted curve at half-maximal effect; % is scaled to controls: 0 for no effect and ±100 for the full control effect; nearly all actives have a fitted effect of over 55% in size
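Compound effects on proliferation are scored in DT40 Tdp1-/-;hTDP1 cells in the absence of CPT. ATP levels (CellTiter-Glo luminescence) are recorded after a ≥48 hr, 37 °C incubation.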
TGFb SMAD3 inh – qHTS for Inhibitors of TGF-b | HepG2 CAGA-GFP TGF-b/SMAD3 reporter, GFP fluorescence, 18 h; TGF-beta stimulated, 500 pg/mL final | Potency, µM (doses to about 46.1 µM), without a hit: top-dose activity, negative = inhibition, hits mostly inhibitors | 1.2% of 410,000 active; also: potency is read from the fitted curve at half-maximal effect; % is scaled to controls: 0 for no effect and ±100 for the full control effect; nearly all actives have a fitted effect of over 65% in size
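TGF-beta reporter screen: HEPG2 CAGA-GFP, 1% FBS, 500 pg/mL TGF-beta final, 18 h; per-cell GFP summed per well; curves fitted and categorized by class.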
DT40 TDP1 CPT – qHTS for Inhibitors of human tyrosyl-DNA phosphodiesterase 1 (TDP1): qHTS in cells in presence of CPT; 12% of 420,000 active; Potency, µM (highest dose often 46.2 µM), inactives show at the highest dose activity change, negative = growth inhibition, usual class: inhibitors; chicken DT40 Tdp1-/-;hTDP1 cells + 20 nM CPT, ATP luminescence, 48 h; also: potency is read from the fitted curve at half-maximal effect; % is scaled to controls: 0 for no effect and ±100 for the full control effect; nearly all actives have a fitted effect of over 55% in size
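Cell growth measured by CellTiter-Glo luminescence after a minimum 48 h, 37 C compound exposure with 20 nM CPT in Tdp1-knockout DT40 cells stably expressing hTDP1, seeded 400/well; qHTS titration format.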
HepG2 tox – qHTS for Inhibitors of TGF-b: Cytotox Counterscreen; 0.76% of 410,000 active; HepG2 CAGA-GFP viability, ATP luminescence, 18 h; Potency, µM (titrated, usually from 46.1 µM), for inactives: at the highest dose activity change, negative = cytotoxicity, hits mostly cytotoxic; AID 588856, 2011; also: potency is read from the fitted curve at half-maximal effect
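HepG2 CAGA-GFP cells (1000/well, DMEM with 1% FBS) received compound, then TGF-beta at 500 pg/mL final, and were incubated 18 hours at 37 degrees C. Viability was read by CellTiter-Glo luminescence. Media-only wells were set as complete cell-killing and DMSO as no toxicity.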
* hit, by the source's call; ? = inconclusive; . = no result shown. Unless noted, calls follow the shape of the dose curve; as a rule, active = well fitted curve in the direction sought with a large enough effect; inconclusive = small, poorly fitted or top-dose-only effect, or another doubt; inactive = no such curve, though single readings can be large; an effect the other way counts as inactive or inconclusive.

SMILES | IL-1B inflam inh | S-ASM inh | TDP1 cell noCPT | TGFb SMAD3 inh | DT40 TDP1 CPT | HepG2 tox
O=C(CC1(O)C(=O)N(CCc2ccccc2)c2ccc(Br)cc21)c1ccc(F)cc1 (stereo unspecified) | . | . | 16µM* | ? | ? | -99%
COc1ccc(N2CCN(CC(=O)NC(C)c3ccccc3)CC2)cc1 (stereo unspecified) | -12 | 2% | -21% | -9% | 20% | -2%
O=C(NCCn1cc(SCc2ccccc2F)c2ccccc21)c1cccs1 | . | . | 21µM* | 10µM* | ? | -29%
C[C@@H](c1ccccc1)N1C[C@@H](COCc2ccccc2)Oc2cc(N3CC[C@H](N(C)C)C3)ccc2S1(=O)=O | 0 | . | -14% | . | -21% | .
Cc1cc(C)n(-c2nnc3n2N=C(c2c[nH]c4ccccc24)CS3)n1 | -10 | -6% | 15µM* | ? | 21µM* | -20%
Nc1c(C(=O)Nc2ccc(F)cc2)sc2nc(-c3ccco3)ccc12 | -4 | 29% | ? | -24% | ? | -53%
Fc1cccc2sc(Nc3nc4c(F)cccc4s3)nc12 | 17 | 139% | 13µM* | -8% | ? | -27%
O=C(Nn1cnnc1)c1ccc(Cl)cc1 | -11 | 3% | -20% | 12% | 2% | 3%
Oc1ccc(Cl)cc1CNCC1CCCO1 (stereo unspecified) | 15 | -1% | ? | -9% | ? | 36%
CCc1cc2ccc(C)cc2nc1SCC(=O)Nc1c[nH]c(=O)[nH]c1=O | -27 | -1% | ? | 1% | -14% | -12%
CC(C)Oc1ccc(/C=N/NC(=O)C2CCCN2S(=O)(=O)c2ccc(Cl)cc2)cc1 (stereo unspecified) | -1 | -9% | 21µM* | 3% | ? | 5%
Cc1cc(C)n(CC(=O)NCc2cc(-c3nn(C)c(=O)c4ccccc34)ccc2C)n1 | -1 | 3% | 16µM* | -9% | ? | -4%
O=C(CSc1nnc(CNC(=O)c2c(F)cccc2F)o1)NCc1ccc2c(c1)OCO2 | 2 | . | -26% | -7% | 3% | 0%
CN(C)Cc1c(O)ccc2occ(C(=O)c3ccc(F)cc3)c12 | -54* | -3% | -30% | -6% | ? | -1%
Cc1ccnc(NC(=O)c2ccc(C(=O)c3ccccc3)cc2)c1 | -17 | 5% | 21µM* | -9% | 18µM* | -21%
CCN(CC)CCNC(=O)c1ccc(NC(=O)c2cc(S(=O)(=O)N3CCCCC3)ccc2N2CCOCC2)cc1 | 14 | 1% | -16% | ? | -17% | -5%
Cc1ccc(NC(=S)N(CCN(C)C)C(C)c2ccco2)cc1Cl (stereo unspecified) | -9 | 0% | ? | 18µM* | ? | -10%
COc1ccc(NC(=O)c2nc(S(C)(=O)=O)ncc2N(Cc2ccc(C)cc2)Cc2ccco2)cc1Cl | . | . | 18µM* | -5% | ? | 4%
Cc1ccccc1NC(=S)NCc1ccc(Cl)cc1 | -9 | -1% | 15µM* | -22% | ? | 29%
CCc1cccc(NC(=O)Cn2nc(-c3ccc(OC)cc3)ccc2=O)c1 | . | . | ? | 2% | -30% | -32%
CCc1ccccc1NC(=O)COc1ccc2oc(-c3ccc(OC)cc3)cc(=O)c2c1 | 28 | 116% | -8% | 9% | 15% | 1%
O=C(NC1CC(=O)N(c2ccc(F)cc2)C1)C(c1ccccc1)c1ccccc1 (stereo unspecified) | . | . | ? | 1% | ? | -3%
NC(N)=NCCCC(NC(=O)c1ccccc1)C(=O)Nc1ccc2ccccc2c1 (stereo unspecified) | -28 | -12% | ? | 9% | -21% | 0%
CCOC(=O)N1CCN(C(=O)/C=C/c2c(C)nn(-c3ccc(F)cc3)c2Cl)CC1 | 0 | -1% | 13µM* | 0% | ? | 0%
CN(C(=O)c1ccc(NC(=O)Cc2ccc(NC(=O)C3CCN(C(=O)C4CCCC4)CC3)cc2)cc1)C1CCCC1 | -17 | 3% | ? | -9% | ? | -20%
SMILES | IL-1B inflam inh | S-ASM inh | TDP1 cell noCPT | TGFb SMAD3 inh | DT40 TDP1 CPT | HepG2 tox
Cc1ccc(Cl)cc1N1CCN(S(=O)(=O)c2ccc(-c3cnc(C4CC4)o3)cc2)CC1 | . | . | 13µM* | ? | ? | -22%
Cc1ccc(NC(=S)NCC2CCCO2)c(OC(F)F)c1 (stereo unspecified) | -13 | 2% | 0% | ? | 1% | -5%
NNc1nc(-c2ccccc2Cl)c2cc(Br)ccc2n1 | 15 | 7% | 5.2µM* | ? | 21µM* | -49%
COC(=O)Cc1ccc(NC(=S)N2CCN(c3cccc(O)c3)CC2)cc1 | ? | 6% | 13µM* | 1% | 16µM* | 2%
C=CCSC1=N/C(=C\c2cccnc2)C(=O)N1c1ccc(OC)cc1 | 12 | -10% | ? | 6% | -6% | -1%
COc1cc2ccc(-c3ccc4ccccc4n3)cc2cc1OC | -4 | . | 6.5µM* | 7% | ? | -17%
CC1=C(C(=O)N2CCOCC2)CC(CC(=O)NC2CC2)C(=O)N1Cc1ccc(F)cc1 (stereo unspecified) | 32 | . | 0% | 1% | 5% | -1%
CCOc1ccccc1-c1noc(CSc2nnc(-c3ccncc3)n2-c2ccc(F)cc2)n1 | . | . | 16µM* | -7% | -77% | -29%
O=C(CCl)N1N=C(c2ccco2)CC1c1cccs1 (stereo unspecified) | -105* | -2% | 1.8µM* | ? | 2.1µM* | -86%
CCC1=NN(C(=O)c2ccc(C)cc2)C(O)(c2ccc(Br)cc2)C1 (stereo unspecified) | -9 | -4% | ? | -12% | ? | -5%
